These results are taken from PubChem BioAssay (NCATS).

Unmarked numbers belong to inactive results. Records with an inconclusive call do not appear. The source made the active and inactive calls. Unless noted, the call rests on the fitted dose curve; in most records, active means well fitted curve in either direction with a large enough effect (not every such curve was filed as active); inconclusive means small, poorly fitted or top-dose-only effect, or another doubt; inactive means flat fitted curve, though single readings scatter.

Assay [1] deals with Lysosomal acid glucosylceramidase (Homo sapiens) (UniProt P04062). In words: Glucocerebrosidase-p2 (AID 348; in the data active means potency below about 10 µM; further: potency means the concentration at half of the fitted maximal effect). Particulars: purified GBA, blue fluorogenic substrate, 40 min. In outline:
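Compounds titrated from 0.6 nM upwards against 0.2 nM enzyme in pH 5.9 citric acid/KH2PO4, taurocholate, tween-20; blue fluorogenic substrate 80 uM, 40 min room temperature, stopped and read Ex 365/Em 440 for AC50.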

The nature of assay [2]: AP1 Signaling Pathway (AID 357).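 Further: ME-180 reporter cells stimulated with EGF at its EC50 level; on the % scale 0 is the no-effect control and ±100 the full control effect.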 The settings on record: ME-180 AP-1-bla reporter, EGF-induced, beta-lactamase ratio, 5 h; at 7.69 µM (top of the series) unless noted. In outline:
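Read-out was the 460nm/530nm emission ratio (excitation 405nm) after CCF4 loading for 2.5 hours at room temperature. Cells carried an AP-1-driven beta-lactamase reporter, were stimulated with EC50 EGF plus compound for 5 hours, and AC50 values came from titrations.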

Assay [3] deals with Cytochrome P450 1A2 (Homo sapiens) (UniProt P05177). In words: p450-cyp1a2 (AID 410; calls by dose curve; further: potency means the concentration at half of the fitted maximal effect;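 on activity change, negative = inhibition: -100% = full effect of reference inhibitor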). The settings on record: recombinant CYP1A2, luciferin-ME demethylation, luminescence; series mostly up to 11.4 µM. Summed up:
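Human CYP1A2 (20nM) demethylated Luciferin-ME at its Km (100uM) in 100mM KPO4. After 10 min compound preincubation, NADPH regeneration ran the reaction 60 min at room temperature. Luciferin was read by luminescence, normalized to 57 uM furafylline.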

A short description of assay [4]: NFAT Signaling Pathway (AID 444).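 Further: carbachol stimulus at about its EC50 of 1 µM final; on the % scale 0 is the no-effect control and ±100 the full control effect.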 The settings on record: Jurkat NFAT-bla M1, carbachol, beta-lactamase ratio, 5 h; at 7.69 µM (top of the series) unless noted. Summed up: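 Jurkat cells carrying an NFAT-driven β-lactamase reporter and co-transfected muscarinic M1 receptor were treated with compound plus carbachol (1 uM final, an EC50 level) for 5 h at 37 °C. CCF4 loading followed for 1 h at RT; 460/530 nm ratio gave %activity.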

Assay [5] in a line: Stat Signaling Pathway (AID 446).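 Further: ME-180 cervical cancer cells given 40 pM IL-6 alongside compound; SIE-controlled beta-lactamase reporter measured as 460/530 nm FRET emission ratio; on the % scale 0 is the no-effect control and ±100 the full control effect.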 The settings on record: ME-180 SIE beta-lactamase reporter, IL-6 stimulated, 5 h; at 7.69 µM (top of the series) unless noted. Summed up:
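Reporter line: ME-180 cervical carcinoma, SIE-beta-lactamase. Treatment: compound with 40 pM IL-6, 5 hrs, 37 C, in low-serum OPTI-MEM with 10 mM HEPES pH 7.3. Detection: 460/530 nm fluorescence.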

In assay [6] the target is Glucocorticoid receptor (Homo sapiens) (UniProt P04150). In words: GR-GFP Redistribution (AID 450;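 active means compounds whose dose series gives a full or clear partial fitted curve of increased nuclear translocation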; further: potency means the concentration at half of the fitted maximal effect). Particulars: U2OS GR-GFP nuclear translocation, laser cytometry, 2 h.
Glucocorticoid receptor (Homo sapiens), sequence (P04150 whole entry, looked up, the tested form may be a part): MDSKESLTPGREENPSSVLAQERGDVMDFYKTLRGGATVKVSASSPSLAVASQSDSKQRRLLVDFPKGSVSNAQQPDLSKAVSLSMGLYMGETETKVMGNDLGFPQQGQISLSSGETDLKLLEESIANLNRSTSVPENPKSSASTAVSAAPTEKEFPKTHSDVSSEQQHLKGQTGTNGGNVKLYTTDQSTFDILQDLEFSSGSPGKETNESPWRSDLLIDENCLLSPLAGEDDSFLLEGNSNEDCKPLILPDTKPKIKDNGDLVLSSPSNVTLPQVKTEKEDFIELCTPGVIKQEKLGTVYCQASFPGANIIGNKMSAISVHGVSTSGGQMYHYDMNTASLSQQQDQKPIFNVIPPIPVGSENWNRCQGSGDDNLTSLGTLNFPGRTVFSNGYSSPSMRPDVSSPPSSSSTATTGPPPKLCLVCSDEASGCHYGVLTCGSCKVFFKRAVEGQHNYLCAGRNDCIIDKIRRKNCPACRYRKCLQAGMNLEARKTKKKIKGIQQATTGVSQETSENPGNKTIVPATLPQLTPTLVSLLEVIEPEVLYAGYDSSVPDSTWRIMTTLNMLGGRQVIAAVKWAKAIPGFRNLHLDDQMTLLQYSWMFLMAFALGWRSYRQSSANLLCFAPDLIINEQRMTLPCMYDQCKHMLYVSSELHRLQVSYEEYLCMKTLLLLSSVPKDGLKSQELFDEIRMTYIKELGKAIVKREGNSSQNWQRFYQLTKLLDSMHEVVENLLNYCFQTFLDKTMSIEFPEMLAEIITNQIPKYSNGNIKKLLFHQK
For assay [7] the target is unchanged. In words: GR-EFC Redistribution (AID 451; calls by dose curve; further: potency means the concentration at half of the fitted maximal effect). Particulars: CHO-K1 GR-EFC translocation, beta-gal luminescence, 2 h. Summed up: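 CHO-K1 cells stably expressing nuclear-localized β-gal enzyme acceptor and GR fused C-terminally to the enzyme donor fragment; ligand-driven nuclear translocation restores β-gal by complementation. Compounds titrated up to 46 uM final, 2 h at 37 °C; luminescence read.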

Assay [8] addresses Mitogen-activated protein kinase 10 (Mus musculus) (UniProt Q61831). In words: JNK3 AlphaScreen Assay (AID 530).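 Further: kinase came from lysate of stimulated human HepG2 cells; on the % scale 0 is the no-effect control and ±100 the full control effect.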 Particulars: JNK3 lysate, c-Jun phosphorylation; series mostly up to 11.4 µM. Summed up: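 JNK3 came from HepG2 lysates pre-activated with IL-1beta and TNF-alpha and phosphorylated biotinylated GST-cJun (1-79) at 10 uM ATP, pH 7.6, room temperature. Compounds were titrated. AlphaScreen signal used anti-phospho-cJun (Ser73) antibody.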
In general terms: Bead proximity is the source of the signal in Alpha formats.

Assay [9] concerns the target 3',5'-cyclic-AMP phosphodiesterase 4B (Homo sapiens) (UniProt Q07343). In words: qHTS Assay for Inhibitors of PDE-IV (AID 607; active means well fitted activation curve with a large enough effect in the main read-out, with a control signal flat, not every such curve was filed as active; further: % of control where 0% means no effect). Particulars: HEK293 ACTOne CNG channel cells, membrane potential fluorescence; series mostly up to 22.9 µM. Summed up:
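Cell-based read-out of cAMP via a modified cyclic nucleotide-gated channel and membrane potential dye (535/590 nm) in HEK293 cells expressing PDE4 endogenously. Compounds tested up to 22.9 uM final; 100 uM RO 20-1724 reference.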

Assay [10] in a line: qHTS Assay for Identification of Small Molecule Agonists for Hypoxia Response Element Signaling Pathway (AID 914; active means well fitted activation curve with a large enough effect in the signal ratio, with a control signal flat, not every such curve was filed as active; the % refers to the signal ratio; further: % of control where 0% means no effect). Particulars: ME-180 (cervical carcinoma) HRE-bla reporter, beta-lactamase ratio, CoCl2, 17 h; activation: hits give high values. In outline: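 Cells were plated overnight, pin-dosed with compound in a titration series, co-stimulated with EC50 CoCl2 and incubated 17 hours at 37 degrees Celsius. CCF4 substrate was then loaded, and AC50 values came from the 460nm/530nm ratio.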
For orientation: Quantitative high-throughput screening tests each substance at several concentrations.

In assay [11] the target is Cytochrome P450 2C19 (Homo sapiens) (UniProt P33261). In words: qHTS Assay for Inhibitors and Substrates of Cytochrome P450 2C19 (AID 899; active means well fitted curve in the direction sought with a large enough effect; an effect the other way counts as inactive or inconclusive; further: nearly all actives have a fitted effect of over 60% in size; further: potency means the concentration at half of the fitted maximal effect). Particulars: recombinant CYP2C19, luciferin-H EGE luminescence; series mostly up to 11.4 µM. In outline: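 Human CYP2C19 (5nM) with Luciferin-H EGE at 10uM (its KM) in 50mM KPO4 was preincubated with compound for 10 min at 37C. NADPH regeneration started a 60 min 37C reaction. Luciferin was read by luminescence, normalized to 57uM ketoconazole.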
Cytochrome P450 2C19 (Homo sapiens), sequence (P33261 whole entry, looked up): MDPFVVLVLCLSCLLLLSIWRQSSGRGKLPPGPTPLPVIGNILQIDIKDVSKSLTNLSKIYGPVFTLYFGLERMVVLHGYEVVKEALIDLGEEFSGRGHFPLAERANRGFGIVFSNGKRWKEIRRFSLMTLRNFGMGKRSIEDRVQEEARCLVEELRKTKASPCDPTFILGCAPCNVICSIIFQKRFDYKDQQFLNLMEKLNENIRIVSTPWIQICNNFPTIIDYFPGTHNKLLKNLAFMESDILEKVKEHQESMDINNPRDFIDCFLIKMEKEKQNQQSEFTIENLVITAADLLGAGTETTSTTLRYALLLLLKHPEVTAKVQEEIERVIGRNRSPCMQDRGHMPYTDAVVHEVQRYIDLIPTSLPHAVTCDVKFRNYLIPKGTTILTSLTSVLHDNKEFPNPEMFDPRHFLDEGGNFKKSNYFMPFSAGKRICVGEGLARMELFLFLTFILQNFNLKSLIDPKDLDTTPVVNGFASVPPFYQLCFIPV

In assay [12] the target is Cytochrome P450 3A4 (Homo sapiens) (UniProt P08684). In words: qHTS Assay for Activators of Cytochrome P450 3A4 (AID 885; active means well fitted curve in the direction sought with a large enough effect; an effect the other way counts as inactive or inconclusive; further: nearly all actives have a fitted effect of over 65% in size). Particulars: recombinant CYP3A4, Luciferin-PPXE luminescence, 60 min; series mostly up to 11.4 µM. Summed up:
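Signal was normalized against complete inhibition by 57 uM ketoconazole. The reaction used 20nM CYP3A4 with 25uM Luciferin-PPXE, 10-min compound preincubation and a 60-min NADPH-supported step at RT.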

The target of assay [13] is Cytochrome P450 2D6 (Homo sapiens) (UniProt P10635). In words: qHTS Assay for Inhibitors and Substrates of Cytochrome P450 2D6 (AID 891; active means well fitted curve in the direction sought with a large enough effect; an effect the other way counts as inactive or inconclusive;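 further: luciferin methyl ether substrate demethylated by CYP2D6 with NADPH regeneration; on the % scale 0 is the no-effect control and ±100 the full control effect; nearly all actives have a fitted effect of over 60% in size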). Particulars: recombinant CYP2D6, luciferin-ME EGE luminescence; series mostly up to 11.4 µM. Summed up: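 Human CYP2D6 (5 nM) with 30 uM Luciferin-ME EGE (at Km) in 100 mM KPO4, compound preincubated 10 min, then NADPH regeneration system for 60 min at room temperature. Luciferin read by luminescence; normalized to 1.43 uM quinidine.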
Cytochrome P450 2D6 (Homo sapiens), sequence (P10635 whole entry, looked up): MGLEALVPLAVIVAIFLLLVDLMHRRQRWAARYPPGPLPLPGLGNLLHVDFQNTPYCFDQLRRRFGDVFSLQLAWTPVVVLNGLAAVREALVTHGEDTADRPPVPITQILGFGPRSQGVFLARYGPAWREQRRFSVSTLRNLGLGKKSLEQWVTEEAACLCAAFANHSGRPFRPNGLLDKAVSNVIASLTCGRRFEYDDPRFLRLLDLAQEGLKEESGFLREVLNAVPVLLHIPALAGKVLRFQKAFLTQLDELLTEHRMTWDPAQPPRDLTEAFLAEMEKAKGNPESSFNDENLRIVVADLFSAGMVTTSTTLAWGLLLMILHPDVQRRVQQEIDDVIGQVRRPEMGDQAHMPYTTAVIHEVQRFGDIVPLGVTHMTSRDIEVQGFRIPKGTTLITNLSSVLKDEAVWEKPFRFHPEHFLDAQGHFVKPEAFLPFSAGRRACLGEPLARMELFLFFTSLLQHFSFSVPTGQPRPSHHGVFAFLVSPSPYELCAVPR

Cytochrome P450 3A4 (Homo sapiens), sequence (P08684 whole entry, looked up): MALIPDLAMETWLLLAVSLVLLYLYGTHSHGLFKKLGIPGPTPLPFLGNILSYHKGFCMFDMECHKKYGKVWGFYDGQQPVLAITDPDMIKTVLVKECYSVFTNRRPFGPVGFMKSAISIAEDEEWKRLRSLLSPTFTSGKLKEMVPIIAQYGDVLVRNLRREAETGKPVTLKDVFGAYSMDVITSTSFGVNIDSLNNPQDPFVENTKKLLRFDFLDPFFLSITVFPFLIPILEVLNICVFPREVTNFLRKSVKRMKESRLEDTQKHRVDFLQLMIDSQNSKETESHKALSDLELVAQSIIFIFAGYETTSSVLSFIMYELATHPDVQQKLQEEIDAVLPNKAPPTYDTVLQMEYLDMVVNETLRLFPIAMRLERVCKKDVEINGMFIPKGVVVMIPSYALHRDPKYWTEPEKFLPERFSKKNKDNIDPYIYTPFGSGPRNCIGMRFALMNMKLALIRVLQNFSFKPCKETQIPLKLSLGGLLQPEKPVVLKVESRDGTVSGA
Lysosomal acid glucosylceramidase (Homo sapiens), sequence (P04062 whole entry, looked up): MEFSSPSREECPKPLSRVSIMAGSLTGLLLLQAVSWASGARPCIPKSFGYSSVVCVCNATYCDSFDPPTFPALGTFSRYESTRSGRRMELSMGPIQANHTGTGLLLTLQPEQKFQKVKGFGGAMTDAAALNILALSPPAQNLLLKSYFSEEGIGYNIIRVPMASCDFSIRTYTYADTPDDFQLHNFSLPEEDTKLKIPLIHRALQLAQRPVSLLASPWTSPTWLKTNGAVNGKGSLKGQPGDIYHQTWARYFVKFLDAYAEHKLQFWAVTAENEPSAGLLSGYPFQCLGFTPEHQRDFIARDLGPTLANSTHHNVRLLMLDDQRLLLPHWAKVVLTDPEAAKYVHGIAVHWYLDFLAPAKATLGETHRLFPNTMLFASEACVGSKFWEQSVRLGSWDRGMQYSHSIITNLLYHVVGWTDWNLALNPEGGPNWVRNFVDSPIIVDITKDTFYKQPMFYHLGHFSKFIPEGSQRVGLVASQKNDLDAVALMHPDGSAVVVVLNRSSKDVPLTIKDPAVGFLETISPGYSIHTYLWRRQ
3',5'-cyclic-AMP phosphodiesterase 4B (Homo sapiens), sequence (Q07343 whole entry, looked up): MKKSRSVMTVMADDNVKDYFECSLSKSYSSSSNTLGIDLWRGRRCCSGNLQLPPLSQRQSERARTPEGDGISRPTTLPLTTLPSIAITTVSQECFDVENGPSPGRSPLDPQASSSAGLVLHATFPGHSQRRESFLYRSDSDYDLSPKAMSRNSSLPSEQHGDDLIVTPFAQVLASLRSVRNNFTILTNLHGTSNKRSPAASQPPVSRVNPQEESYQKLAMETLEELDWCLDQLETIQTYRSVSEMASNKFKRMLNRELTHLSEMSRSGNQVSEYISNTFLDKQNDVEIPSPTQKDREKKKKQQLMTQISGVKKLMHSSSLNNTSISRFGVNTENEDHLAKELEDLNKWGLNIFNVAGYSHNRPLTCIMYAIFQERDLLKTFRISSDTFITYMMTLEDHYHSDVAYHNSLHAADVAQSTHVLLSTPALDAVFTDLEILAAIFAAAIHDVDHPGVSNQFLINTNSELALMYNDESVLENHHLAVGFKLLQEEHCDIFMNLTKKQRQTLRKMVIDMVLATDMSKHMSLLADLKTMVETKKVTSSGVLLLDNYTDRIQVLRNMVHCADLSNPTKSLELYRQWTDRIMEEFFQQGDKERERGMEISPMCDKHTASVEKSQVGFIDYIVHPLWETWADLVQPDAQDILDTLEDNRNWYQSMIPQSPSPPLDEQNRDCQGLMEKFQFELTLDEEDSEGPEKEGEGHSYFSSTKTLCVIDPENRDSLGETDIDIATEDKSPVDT
Cytochrome P450 1A2 (Homo sapiens), sequence (P05177 whole entry, looked up): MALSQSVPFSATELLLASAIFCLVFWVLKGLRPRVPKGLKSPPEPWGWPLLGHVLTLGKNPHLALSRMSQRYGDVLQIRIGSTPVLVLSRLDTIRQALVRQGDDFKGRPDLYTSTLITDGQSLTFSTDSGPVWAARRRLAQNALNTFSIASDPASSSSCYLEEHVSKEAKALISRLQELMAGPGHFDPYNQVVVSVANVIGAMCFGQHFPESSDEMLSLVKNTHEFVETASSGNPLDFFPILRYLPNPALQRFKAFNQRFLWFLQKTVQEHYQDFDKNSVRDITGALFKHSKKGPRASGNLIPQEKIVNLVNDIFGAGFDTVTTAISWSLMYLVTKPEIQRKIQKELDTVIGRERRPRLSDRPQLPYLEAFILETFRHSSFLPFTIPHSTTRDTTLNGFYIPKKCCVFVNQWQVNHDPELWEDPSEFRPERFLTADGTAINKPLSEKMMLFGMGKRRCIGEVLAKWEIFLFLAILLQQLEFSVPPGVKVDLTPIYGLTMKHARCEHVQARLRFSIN

On to `N=C(N)[C@H](N=Nc1ccccc1)C(N)=O`, for which the Potency in [1] is greater than 11.4 µM; in assay [3], 0.794 µM (active); in [6], greater than 46 µM; in [7] it was greater than 9.22 µM. For the same compound, the activity change, negative = inhibition in assay [2] was 20.5%; in assay [4] it was 1.62%. In addition, in [5], the activity, negative = inhibition is 1.3%. The Potency entry in [8] and in assay [9] was “inactive” in each case. For the same compound, the activation in [10] is 1%.

As to `O=S(=O)(O)CCCc1cccc2ccccc12`, the Potency was greater than 11.4 µM in assay [1], greater than 46 µM in assay [6] and greater than 9.22 µM in assay [7]. Moreover, the activity change, negative = inhibition is 3.46% in [2], -16.7% [at 2.29 µM] in assay [3] and 3.52% in [4]. Besides, the activity, negative = inhibition in assay [5] was 1.1%. For the same compound, the Potency result in assay [8] and in assay [9] was “inactive” each time. For the same compound, the activation in assay [10] was -2.01%.

Consider `O=C(O)C(Sc1ccc(Cl)cc1)Sc1ccc(Cl)cc1`, for which the values for the Potency in assay [1], in [6] and in [7] were greater than 11.4 µM, greater than 46 µM and greater than 9.22 µM, respectively. Also, the activity change, negative = inhibition is 0.225% in [2], -27.8% [at 2.29 µM] in [3] and -19.6% in [4]. The activity, negative = inhibition in [5] is -29.3%. For the same compound, the Potency result in assay [8] and in assay [9] was “inactive” in each case. In [10], the activation is -0.83%.

With `CS[C@]12C(=O)C[C@]3(C)[C@@H](CC[C@@]3(O)C(=O)CO)[C@@H]1CCC1=CC(=O)CC[C@]12C`, the Potency is greater than 11.4 µM in [1], greater than 46 µM in assay [6], greater than 9.22 µM in assay [7] and 3.16 µM (active) in [11]. Besides, the activity change, negative = inhibition in [2] is 0.905%; in assay [3], -24.3% [at 2.29 µM]; in assay [4], 1.52%. Moreover, the activity, negative = inhibition in assay [5] is -2.04%. For the same compound, the Potency entry in assay [8] and in [9] was “inactive” throughout.

Regarding `O=S(=O)(c1ccccc1)N1CN2CN(C1)CN(S(=O)(=O)c1ccccc1)C2`, the results for the Potency in assay [1], in [6] and in [7] were greater than 11.4 µM, greater than 46 µM and greater than 9.22 µM, respectively. For the same compound, the activity change, negative = inhibition in assay [2] is -16.9%; in [4] it was -4.88%. For the same compound, the Potency result in [3], in assay [8] and in assay [9] was “inactive” each time. In [5], the activity, negative = inhibition was -0.275%. For the same compound, in assay [10], the activation was -1.12%.

Take `NC(=O)c1csc(-c2ccc(CO)o2)n1`: the Potency in assay [1] is greater than 11.4 µM; in assay [6], greater than 46 µM; in assay [7] it was greater than 9.22 µM. Further, the values for the activity change, negative = inhibition in [2] and in [4] were -2.81% and 10.7%, respectively. Besides, the Potency result in [3], in [8], in assay [9] and in [11] was “inactive” in each case. In addition, the activity, negative = inhibition in assay [5] was 13.2%.

Consider `O=C1c2ccccc2-c2ccc(NC(=O)[C@H]3CCCC[C@@H]3C(=O)O)cc21`, for which the Potency in assay [1] is greater than 11.4 µM; in [3], 1 µM (active); in assay [6], greater than 46 µM; in assay [7] it was greater than 9.22 µM. For the same compound, the activity change, negative = inhibition was 9.83% in assay [2] and 13.7% in assay [4]. Moreover, in [5], the activity, negative = inhibition is 1.55%. Besides, the Potency result in [8] and in assay [9] was “inactive” in each case. In addition, the activation in [10] is -7.45%.

With `NS(=O)(=O)c1ccc(N=Nc2ccc(O)c(C(=O)O)c2)cc1`, the values for the Potency in assay [1], in [6] and in assay [7] were greater than 11.4 µM, greater than 46 µM and greater than 9.22 µM, respectively. Also, the activity change, negative = inhibition was -0.844% in assay [2] and -4.82% in assay [4]. Further, the Potency result in assay [3], in [8] and in assay [9] was “inactive” in each case. Further, in assay [5], the activity, negative = inhibition was -2.97%. For the same compound, in assay [10], the activation is 12.3%.

For `CN(C)C(=O)c1ccc(-c2nc(Nc3ccc(F)cc3)c3ccccc3n2)cc1`, the Potency in assay [1] was greater than 11.4 µM; in assay [3], 3.98 µM (active); in [6] it was greater than 46 µM; in assay [7] it was greater than 46 µM. Besides, the activity change, negative = inhibition in [2] was -18.3%; in assay [4], 1.18%. Further, the activity, negative = inhibition in [5] was -8.08%. The Potency entry in [8] and in assay [12] was “inactive” throughout.

As for `O=C(O)c1ccc(C(=O)O)c(C(=O)O)c1.[NH-][C@@H]1CCCC[C@@H]1[NH-].[Pt]`, the Potency in assay [1] was greater than 11.4 µM; in [6] it was greater than 46 µM; in assay [7], greater than 9.22 µM. Further, the activity change, negative = inhibition in [2] was 0.428%; in assay [4] it was -9.87%. Moreover, the Potency entry in assay [3] and in assay [9] was “inactive” in each case. The activity, negative = inhibition in assay [5] is -6.09%.

`CN(C)CCNc1nc2c(c(=O)n(C)c(=O)n2C)n1C`: the Potency in assay [1] was greater than 11.4 µM; in [6] it was greater than 46 µM; in [7], greater than 9.22 µM. Besides, the activity change, negative = inhibition in [2] was -7.15%; in assay [4], 4.81%. Further, the Potency result in assay [3], in assay [8] and in assay [13] was “inactive” throughout. The activity, negative = inhibition in assay [5] was 9.47%.

Regarding `COc1ccc(CNc2ncnc3ccc(-c4ccccc4C#N)cc23)c(OC)c1`, the Potency in assay [1] was greater than 11.4 µM; in [3] it was 6.31 µM (active); in assay [6], greater than 46 µM; in [7], greater than 46 µM. The results for the activity change, negative = inhibition in assay [2] and in assay [4] were 13.2% and 8.27%, respectively. Moreover, the activity, negative = inhibition in assay [5] was -15%. Also, the Potency entry in [8] and in assay [12] was “inactive” in each case.

Take `COc1ccc(-n2c(=O)c(C)nc3cnc(Oc4cccc(Cl)c4)nc32)cc1`: the Potency in assay [1] is greater than 11.4 µM; in [3] it was 7.94 µM (active); in [6], greater than 9.22 µM; in [7], greater than 46 µM. For the same compound, the figures for the activity change, negative = inhibition in assay [2] and in assay [4] were -20.7% and -1.69%, respectively. Besides, the activity, negative = inhibition in assay [5] was -10.9%. Besides, the Potency entry in assay [8] and in [12] was “inactive” throughout.

With `O=S(=O)(O)c1cc(N=Nc2cccc3ccccc23)c(O)c2ncccc12`, the Potency was greater than 11.4 µM in assay [1], 0.631 µM (active) in assay [3], greater than 46 µM in [6] and greater than 9.22 µM in assay [7]. For the same compound, the activity change, negative = inhibition in assay [2] is -3.71%; in assay [4], 8.38%. Also, in [5], the activity, negative = inhibition was 0.477%. Also, in [9], the Potency result is “inactive”.

Consider `Cc1nc2cnc(N3CCOCC3)nc2n(Cc2cccs2)c1=O`, for which the Potency in assay [1] is greater than 11.4 µM; in assay [3], 2 µM (active); in assay [6], greater than 9.22 µM; in [7], greater than 46 µM. The activity change, negative = inhibition was -18.4% in assay [2] and -3.19% in [4]. Also, in [5], the activity, negative = inhibition is -5.33%. The Potency result in assay [8] and in assay [12] was “inactive” each time.
